# Screening results as filed in PubChem.
# HCV inh: blocks hepatitis C virus; AID 651820; Potency, µM (doses to about 41.8 µM), most hits filed as inhibitors; Huh7.5.1 HCVcc-Cre infection, luciferase reporter, 44 h; 3.4% of 340,000 active
#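 Compounds are dispensed onto cells plated 4 h earlier at 1,000 per well, with HCVcc-Cre virus (about 0.5 moi) added next. Following 44 h of culture, luminescent signal is measured for 15 sec after 15 min with substrate at room temperature.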
# Shiga toxin inh: blocks Shiga toxin action in Vero cells | Vero cells, Shiga toxin protein synthesis inhibition reporter | inhibition, % at 38.7 µM | 9.2% of 290,000 active | AID 2315; in the data active = inhibition mostly above about 28%, no sharp cut-off; inactive = mostly below about 43%
# AMA1-RON2 inh: inhibitors of Plasmodium falciparum AMA1-RON2 interaction; AlphaScreen AMA1-biotinylated RON2 peptide binding; Potency, µM (series often up to 58.2 µM), most hits filed as inhibitors; 0.2% of 360,000 active; also: nearly all actives have a fitted effect of over 45% in size
#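 AMA1 (3D7) with his tag at 25 nM final met compounds first, then biotinylated RON2 peptide at 25 nM; detection used donor plus acceptor beads, 10 µg/mL apiece, read by AlphaScreen after 30 min at room temperature.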
# Pf growth 48h: inhibits P. falciparum growth in the first generation, 48 h. 5.9% of 310,000 active. Potency, µM (series often up to 28.7 µM), usual class: inhibitors. P. falciparum luciferase growth in erythrocytes, 48 h
#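 Luciferase-expressing P. falciparum in infected erythrocytes (2% hematocrit, 0.1% parasitemia final) in RPMI 1640/0.5% Albumax were exposed to compound for 48 hours at 37 C, 5% CO2; growth read as luminescence.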
# Pf growth 96h: inhibits malaria parasite growth, 96 h. P. falciparum luciferase reporter growth, 96 h. Potency, µM (doses to about 28.7 µM), hits mostly inhibitors. 6.9% of 320,000 active. AID 504834
#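 Luminescence readout: decreased luciferase signal marks inhibited growth of reporter-expressing P. falciparum in infected red cells (2% hematocrit, 0.05% parasitemia final), exposed to compound two generations (96 h, 37 C, 5% CO2).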
# CHX counter: counter-screen for Shiga toxin inhibitors: cycloheximide protein synthesis inhibition; cell reporter, cycloheximide protein synthesis inhibition counterscreen; max response, %; 12% of 300,000 active; AID 2314; in the data active = max response mostly above about 13%, no sharp cut-off; inactive = mostly below about 14%; also: read at 38.3 µM for the half of the compounds with a filed dose
# A number is an active result; i = inactive; ? = inconclusive; nt = no result shown; [ ] = remark or other dose. In the library only some 21% were active in any assay of this set; here they are far more common. Unless noted, calls follow the shape of the dose curve; as a rule, active = well fitted curve in the direction sought with a large enough effect; inconclusive = small, poorly fitted or top-dose-only effect, or another doubt; inactive = no such curve, though single readings can be large; an effect the other way counts as inactive or inconclusive.
SMILES,HCV inh,Shiga toxin inh,AMA1-RON2 inh,Pf growth 48h,Pf growth 96h,CHX counter
O=C(O)c1cccc(CN2C(=O)SC(Nc3ccccc3)C2=O)c1 (centres undefined),i,i,i,i,i,16.9
COc1ccc(C2C3=C(N=C4SCC(=O)N42)c2ccccc2CC3)cc1 (centres undefined),i,76,i,?,12µM,39
Cc1ccc(C(=O)COC(=O)c2cc(=O)[nH]c3ccccc23)cc1C,i,150,i,i,i,24
O=S(Cc1ccccc1)Cc1ccccc1,i,nt,i,nt,nt,nt
CCN(Cc1nc2ccccc2c(=O)[nH]1)C(=O)c1cc(C2CC2)nn1-c1ccccc1,?,nt,i,?,9.28µM,nt
CCN(CC)S(=O)(=O)c1cc(OC)c(Cl)cc1OC,i,i,i,i,i,i
Cc1ccc(C(=O)Nc2ccc(C(=O)N3CCCCC3)cc2)cc1,i,i,i,i,i,27
O=C(O)C1CCCCC1C(=O)Nc1ccc2c(c1)OCCO2 (centres undefined),i,102,i,i,i,34
Cc1cc(N2CCN(C3CCCCC3)CC2)nc2cccc(O)c12,?,i,i,2.9µM,?,i
COc1ccccc1C(=O)C1CCCN(C(=O)c2ccccc2C(C)=O)C1 (centres undefined),i,49,i,i,i,33
N#C/C(=C\c1cccnc1)C(=O)Nc1ccc(C(=O)O)cc1,i,i,i,i,i,i
COC(=O)c1cc(S(=O)(=O)NCc2ccc3c(c2)OCO3)cn1C,i,i,i,i,?,i
Cc1ccc(-n2[nH]c(C)c(/C=N/c3ccccn3)c2=O)cc1,i,i,i,i,i,i
N/C(=N\OC(=O)c1ccc(Br)o1)c1ccccn1,i,60.5,i,i,i,25.7
CCCCc1nc(NCCNC(=O)c2ccccc2)c(C#N)c2c1CSC(C)(C)C2,?,i,i,nt,2.3µM,i
Cc1ccc(CN2CCNC(=O)C2CC(=O)NCCCn2nnc3ccccc32)cc1 (centres undefined),nt,nt,i,nt,nt,nt
COC(=O)CSc1nc(C(C)C)nc2ccccc12,i,i,i,i,i,i
O=C(/C=C/c1ccccc1)NC1CC2CCC1C2 (centres undefined),i,106.1,i,i,i,44.8
CCOc1ccc(N(C(C)C(=O)N2CCOCC2)S(C)(=O)=O)cc1 (centres undefined),i,i,i,i,i,i
CCCN1CCN(S(=O)(=O)c2c(C)[nH]c(C)c2C(=O)N2CCCCC2)CC1,i,i,i,i,i,i
CCOc1ccc(/C=N/NC(=O)c2nnn(-c3nonc3N)c2CN(C)C2CCCCC2)cc1,i,i,i,?,i,i
Cc1ccc(-c2nnc(N3CCN(C(=O)Cn4c(=O)n(C)c5ccccc54)CC3)c3ccccc23)cc1,?,i,i,i,nt,i
CCOC(=O)C1CCN(C(=O)c2cc3c(=O)n4ccccc4nc3s2)CC1,i,i,i,i,?,23
COC(=O)c1ccc(N2C(=O)CC(N(C)CCc3ccc(OC)c(OC)c3)C2=O)cc1 (centres undefined),i,i,i,i,i,i
O=C(CCS(=O)(=O)Cc1ccccc1)Nc1nc2c(s1)CCCC2,?,i,i,i,i,i
SMILES,HCV inh,Shiga toxin inh,AMA1-RON2 inh,Pf growth 48h,Pf growth 96h,CHX counter
CNC(=S)N(CCc1c(C)[nH]c2ccc(F)cc12)Cc1cccnc1,?,i,i,nt,i,i
COc1ccc(-c2c(C(=O)c3ccccc3)[nH]c(N)c2C(=O)NCc2ccccc2)cc1OC,nt,nt,i,nt,nt,nt
CCCOC(=O)c1ccc(-c2c(C)noc2-c2ccc(OC)cc2O)o1,?,i,i,0.74µM,nt,i
COC(=O)C1=C[C@@H](C(=O)OC)C2C3=C(C(=O)[C@]2(C)NC(=O)c2ccccc2)[C@H](C)n2c(=O)n(C)c(=O)n2[C@@H]3C1 (some centres undefined),nt,i,nt,nt,nt,i
Cc1ccc(NC(=O)CSCC(=O)OC(C)C(=O)Nc2ccc(S(N)(=O)=O)cc2)c(C)c1 (centres undefined),i,nt,i,i,i,nt
CCOc1ccc(C2=Nc3ccccc3C(c3ccc(N4CCOCC4)cc3)=NN2)cc1,?,163,i,?,?,46
Cc1cc(C)n(CCN(C)C(=O)C2CCC(=O)N(CCc3cccc(F)c3)C2)n1 (centres undefined),i,i,i,i,?,i
O=C(O)Cc1sc(Nc2ccc(Cl)cc2)nc1-c1cccs1,i,75,i,i,i,47
CC(C)=CCC12Oc3cc(O)ccc3C1(O)Oc1cc(O)c([C@H]3C=C(C)CC(c4ccc(O)cc4O)[C@H]3C(=O)c3ccc(O)cc3O)c(O)c1C2=O (some centres undefined),13µM,nt,i,nt,nt,nt
N=C1S/C(=C\c2ccco2)C(=O)N1c1nccs1,?,59,i,?,?,34
CCOc1cc(CNCCO)cc(Br)c1OCc1ccc(Cl)cc1,12.6µM,i,i,?,11.7µM,i
NC(c1csc(Nc2ccc(C(=O)c3ccccc3)cc2)n1)C1CCCCC1 (centres undefined),nt,nt,i,nt,nt,nt
COc1ccc(N(C)S(=O)(=O)c2cccc(C(=O)Nc3nc4ccccc4[nH]3)c2)cc1,?,i,i,?,?,i
CCOC(=O)[C@]12CCCC=C1N(CCc1ccc(OC)c(OC)c1)C(=O)[C@H](CC(=O)N1CCCC1)C2,nt,nt,i,nt,nt,nt
CCOC(=O)CC(S(=O)(=O)c1ccccc1)S(=O)(=O)c1ccccc1,nt,nt,i,nt,nt,nt
CC(C)CCOC(=O)C[N+](C)(C)CCOC1CC2CCC1(C)C2(C)C (centres undefined),i,i,i,?,i,i
CCC(=O)C(C#N)(c1ccc(OC)c(OC)c1)C(C)C (centres undefined),i,nt,i,i,i,nt
C#CCOc1nc2c(c(=O)n(C)c(=O)n2C)n1Cc1ccccc1,13µM,i,i,i,i,i
CCCn1c(-c2cccc([N+](=O)[O-])c2)nc2c1c(=O)[nH]c(=O)n2Cc1ccccc1,?,i,i,?,5.2µM,i
CN(C)CCC=C1c2ccccc2C(C)(C)c2ccccc21,nt,nt,nt,?,6.7µM,nt
Cc1cccc(N=c2oc3cc(O)ccc3cc2C(N)=O)c1,?,39,i,i,i,27
c1ccc(C2c3c(ccc4ccccc34)Oc3ncn4nc(-c5ccco5)nc4c32)cc1 (centres undefined),?,i,i,i,?,i
O=S(=O)(N/N=C\c1ccc2c(c1)OCO2)c1ccc(F)cc1,i,i,i,i,i,i
Cc1c2c(nc3ccccc13)CCC(C(C)(C)C)C2 (centres undefined),?,61.5,i,i,i[5.75 µM],25.6
CCOc1cc(CNC(C)(C)CO)cc(Br)c1OCc1ccc(Cl)cc1Cl,2.82µM,i,i,?,9.28µM,i
SMILES,HCV inh,Shiga toxin inh,AMA1-RON2 inh,Pf growth 48h,Pf growth 96h,CHX counter
CCSc1nnc(-c2ccccc2N)c(=O)[nH]1,i,52.5,i,i,?,23.9
Cc1cc(N2CCOCC2)ccc1/C=C1\NC(=O)N(CC(=O)Nc2ccccc2C)C1=O,i,i,i,i,nt,i
COc1cc(C2=NOC(C(=O)N3CCCc4ccccc43)C2)cc(OC)c1OC (centres undefined),2µM,i,i,i,i,i
COc1ccc(CCNC(=O)Nc2ccc3nc([C@@H]4O[C@H](CO)[C@@H](O)[C@H](O)[C@H]4O)[nH]c3c2)cc1Br,nt,nt,i,nt,nt,nt
Cc1ccc2sc(-c3ccc(NC(=O)/C=C\C(=O)O)cc3)nc2c1,i,112,i,i,?,40
CCOc1ccccc1N1CCN(S(=O)(=O)c2ccc(Cl)s2)CC1,i,35,i,i,nt,17
